Assay outcomes (PubChem)
Integrin act MD: activators of alpha7 integrin expression for muscular dystrophy | alpha7betagal myoblasts, beta-gal FDG fluorescence, 48 h | Potency, µM (titrated, usually from 38.3 µM), inactives show top-dose activation, most hits filed as activators | 0.064% of 350,000 active;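 also: potency is read from the fitted curve at half-maximal effect; 100% = response of the positive control SU9516; nearly all actives have a fitted effect of over 60% in size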
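alpha7betagal+/- myoblasts (passage 13, 250/well) treated 48 h at 37C with compounds at 1:260 dilution of DMSO stock. Lysed, then beta-galactosidase activity read as FDG fluorescence (ex 480/em 540) after 30 min, with pre-read for autofluorescence.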
GALK inhibitor: galactokinase (human) inhibition | AID 1868 | Potency, µM (series often up to 57.5 µM), for inactives: top-dose activity change, negative = inhibition, usual class: inhibitors | P51570 | Purified GALK, Kinase-Glo residual ATP luminescence | 0.007% of 270,000 active; also: potency is read from the fitted curve at half-maximal effect
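5 nM enzyme, 35 uM ATP, 100 uM galactose, 20 mM HEPES pH8.0, 5 mM MgCl2; 1 h RT; residual ATP by Kinase-Glo Plus luminescence, qHTS format.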
LDHA inh: blocks human lactate dehydrogenase A; activity change, % (values are at about 110 or 230 µM); AID 1347041; P00338; 0.15% of 480,000 active; purified LDHA, NADH/diaphorase-resazurin fluorescence; active compounds read low; in the data active = activity change below about -30%; inconclusive = mostly about -25% to -30%;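 also: plate controls were DMSO wells for no effect and wells without enzyme for full effect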
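Resorufin fluorescence (ex540/em590), read at 0 and 20 min after diaphorase/resazurin addition, reports the NADH left after a 5 min room-temperature reaction of 2 nM human LDH5 with 0.06 mM NADH and 0.2 mM pyruvate.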
TrxR1 inh: inhibitors of rat thioredoxin reductase 1 | O89049 | recombinant rTrxR1, NADPH fluorescence consumption, selenite substrate | Potency, µM (highest dose often 114 µM), inactives show top-dose activity change, negative = inhibition, actives largely listed as inhibitors | 1% of 390,000 active | AID 588453; also: potency is read from the fitted curve at half-maximal effect; nearly all actives have a fitted effect of over 65% in size
Target sequence (O89049 whole entry, looked up): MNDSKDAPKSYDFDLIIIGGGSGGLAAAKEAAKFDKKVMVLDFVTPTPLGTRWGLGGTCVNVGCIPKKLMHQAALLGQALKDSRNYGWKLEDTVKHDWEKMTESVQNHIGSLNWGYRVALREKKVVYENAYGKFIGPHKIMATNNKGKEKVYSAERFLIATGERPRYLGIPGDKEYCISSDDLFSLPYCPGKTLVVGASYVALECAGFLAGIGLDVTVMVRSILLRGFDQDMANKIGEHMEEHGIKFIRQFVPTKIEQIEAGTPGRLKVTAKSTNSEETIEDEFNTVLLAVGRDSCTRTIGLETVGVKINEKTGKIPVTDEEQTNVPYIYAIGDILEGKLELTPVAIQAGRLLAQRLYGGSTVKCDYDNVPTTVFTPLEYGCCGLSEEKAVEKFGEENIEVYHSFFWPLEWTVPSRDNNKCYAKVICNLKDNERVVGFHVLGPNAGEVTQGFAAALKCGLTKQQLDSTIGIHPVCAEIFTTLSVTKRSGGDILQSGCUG
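Rat TrxR1 (90 nM in the dispensed reagent) was pre-reduced with 400 uM NADPH for 5 min at room temperature, then incubated with compound for 15 min. After 400 uM selenite was added, NADPH fluorescence (Ex 340/Em 450 nm) was followed for 8 min.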
PI4K2A inh: inhibitors of human PI4K2A | activity change, negative = inhibition, % at 76.9 µM | AID 1346378 | purified PI4K2A, ADP-Glo luminescence, 1 h; active compounds read low | 0.13% of 420,000 active; in the data active = activity change below about -50%; inconclusive = mostly about -30% to -49%;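 also: -100% = wells without enzyme as full effect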
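ADP-Glo luminescence measured ADP generated by PI4K2A enzyme (4 ug/mL before mixing) with 1.2 mM PI substrate (pre-mix) and 300 microM ATP (pre-mix). Tris pH7.5 buffer with MgCl2, Triton X-100; 1 h reaction at ambient temperature.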
TrxR1 substrate: substrates of rat thioredoxin reductase 1; purified TrxR1 substrate turnover, NADPH consumption readout; AID 588456; Potency, µM (top dose mostly 114 µM), for inactives: top-dose activity change, negative = substrate turnover; 0.01% of 390,000 active; O89049; also: potency is read from the fitted curve at half-maximal effect; nearly all actives have a fitted effect of over 50% in size
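Rat TrxR1, dispensed at 90 nM, was prereduced with 400 uM NADPH (final) for 5 min at ~22 deg C, then incubated with compound 15 min before 400 uM selenite. A first-read NADPH fluorescence drop versus no-compound background flagged substrates.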
* marks the source's active call; other numbers are inactive results; u = inconclusive; x = not tested or not shown; ! = not confirmed by another sample; [ ] = dose if it differs, or a comment. A selection: hits, their analogues and other compounds. The true share with any hit is near 1.1%. Unless noted, calls follow the shape of the dose curve; as a rule, active = well fitted curve in the direction sought with a large enough effect; inconclusive = small, poorly fitted or top-dose-only effect, or another doubt; inactive = no such curve, though single readings can be large; an effect the other way counts as inactive or inconclusive. Unless noted, % is scaled to controls: 0 for no effect and ±100 for the full control effect.

SMILES	Integrin act MD	GALK inhibitor	LDHA inh	TrxR1 inh	PI4K2A inh	TrxR1 substrate
Cc1nc([N+](=O)[O-])c(Br)n1CC(=O)c1ccccc1	-45%	-1%	-1	11µM*	3	-9%
O=C1C=C(O)c2cccc(O)c2C1=O	12%	3%	16	-1%	-27	-4%
Cc1ccc(C(=O)N/N=C/c2ccc([N+](=O)[O-])s2)cc1	-40%	1%	-35*	26%	-4	14%
CC1CN(C2CCN(S(=O)(=O)c3ccccc3)CC2)CC(C)O1 (stereo unspecified)	6%[7.66 µM]	0%	-32*	-14%	0	-5%
CCOC(=O)c1c(-c2ccccc2)csc1NC(=O)c1nc(S(=O)(=O)CC)ncc1Cl	x	x	-13	3.2µM*	-8	0%
O=S(=O)(Nc1cc(Sc2cccc3cccnc23)c(O)c2ccccc12)c1ccc(F)cc1	-52%	0%	27	22µM*	2	-14%
COc1ccc2cc3cc(C(=O)NCCC(C)C)oc3nc2c1	34%	-2%	-2	23%[57.1 µM]	3	60%[57.1 µM]
CCc1nc2c(sc3ncccc32)c(=O)n1CC(=O)Nc1ccc(C(C)C)cc1	x	x	7	x	x	x
O=C(CC(Nc1ccc(Cl)cc1Cl)C(=O)O)c1ccccc1 (stereo unspecified)	-19%	-1%	-1	25µM*	-10	1%
O=C(Cc1ccc2c(c1)CCCC2)NC1CCCCCC1	x	x	-1	x	x	x
COC(=O)Cn1c(=NC(=O)CCS(=O)(=O)c2ccccc2)sc2c(OC)ccc(OC)c21	-29%	5%	-2	28µM*	0	-2%
CCC(NC(C)C)C(O)c1ccc(O)c(O)c1 (stereo unspecified)	x	-2%	7	u	-2	5%[57.1 µM]
O=C(COC(=O)/C=C/c1ccco1)NC1CCCCC1	0%	x	10	50µM*	1	-12%
Nn1c(SCC(=O)NCc2ccc(Cl)cc2)nnc1-c1cccs1	x	x	-4	x	x	x
NC(=O)c1c(NC(=O)CSc2nnc(Cc3ccccc3)n2Cc2ccco2)sc2c1CCC2	-20%	2%	1	u	4	8%
CCC(=O)N1CCc2cc(S(=O)(=O)NC(CC(C)C)C(=O)NCc3cccc(OC)c3)ccc21 (stereo unspecified)	x	x	-31*	8%	3	-1%
Cc1nn(CC(=O)O)c2nc(-c3cnn(C)c3C)cc(C(F)F)c12	x	x	9	x	x	x
COc1ccc(N(C(=O)c2cccnc2)S(=O)(=O)c2cccc([N+](=O)[O-])c2)cc1	11%	-2%	-4	-16%[57.1 µM]	5	0%[57.1 µM]
Cc1ccc(CN(C)C(=O)c2cc(Br)c(Br)s2)o1	42%	-2%	0	50µM*	-2	-4%
COc1ccc(C(=O)N2CCCC(CO)(Cc3ccccc3C)C2)o1 (stereo unspecified)	7%	0%	0	50µM*	5	0%
CCn1c(=O)c2ccccc2n(CC(=O)Nc2cccc3cccnc23)c1=O	x	x	3	x	x	x
O=S(=O)(O)c1ccc2c(N=Nc3ccc(S(=O)(=O)O)c4ccccc34)c(O)c(S(=O)(=O)O)cc2c1	x	x	11	71µM*	x	34%
O=C(NC1CCCCC1)Sc1ccc(Cl)cc1	-22%	0%	-3	18µM*	u	4%
COc1cc(NC(=O)c2ccccc2-c2ccccc2)cc(OC)c1OC	x	5%	x	x	x	x
COc1cc(C2CC(=O)N3CN(c4ccccc4C)CSC3=C2C#N)cc(OC)c1OC (stereo unspecified)	x	7%	x	x	x	x
SMILES	Integrin act MD	GALK inhibitor	LDHA inh	TrxR1 inh	PI4K2A inh	TrxR1 substrate
CC1=C(C(=O)NCc2ccccc2)C(c2ccccc2)NC(=S)N1 (stereo unspecified)	x	x	6	x	x	x
Oc1c(I)cc(Cl)c2cccnc12	x	x	4	7.9µM*	-25	3%
O=C(O)Cc1c[nH]c2ccc(O)cc12	x	x	1	11µM*!	2	23%[57.1 µM]
CCOC(=O)C(=Cc1ccc(-n2ccnc2)cc1)C(=O)OCC	-62%	1%	-6	20µM*	-4	-1%
O=C(CBr)c1ccc(Oc2ccc(C(=O)C[n+]3ccccc3Cl)cc2)cc1	x	x	-72*	-15%	x	5%
CCCCOc1ccccc1NC(=O)C=C(C)C	1%	-5%	-11	20%[57.1 µM]	9	5%[57.1 µM]
CC(=O)c1c(O)cc(O)cc1O	-13%	x	0	3.5µM*	4	-3%
O[C@@H]1CN(Cc2cccs2)[C@@H](c2ccc(Cl)cc2)C[C@H]1n1cc(-c2ccc(F)cc2)nn1	0%	x	-30*	x	1	x
O=C(CSc1ccc(-c2ccco2)nn1)Nc1ccccc1F	-19%	-3%	-1	20µM*	-1	8%
O=C(Nc1ccccc1)N1CCN(c2cnccn2)CC1	x	x	1	x	x	x
Cc1cccc(NS(=O)(=O)c2ccc3c(c2)[C@H]2C=CC[C@H]2[C@@H](c2ccc(F)cc2)N3)c1	x	x	4	3%	-3	5%
Cc1cccc(C)c1NC(=O)c1ccc2ccccc2n1	x	x	19	x	x	x
CCOC(=O)N1CCN(C(=O)Nc2sc3nc4n(c(=O)c3c2C)CCC(C)CC4)CC1 (stereo unspecified)	-32%	-1%	-10	28µM*	2	6%
CNC(=S)NCc1ccc(C(=O)OC)cc1	x	x	3	x	x	x
CCOCCCNC(=O)/C(C#N)=C/c1ccc([N+](=O)[O-])o1	-1%	10%	36	3.2µM*	-3	-6%[57.1 µM]
CCCCN(C(=O)CCC(=O)O)C1CC(=O)N(c2ccc(OCCC)cc2)C1=O (stereo unspecified)	6%	3%	-6	14%	1	5%
CCOC(=O)C1=C(C)c2ccccc2N(C(=O)OC)C1(C)C(=O)OCC (stereo unspecified)	-30%	x	2	35µM*	-19	-2%
Cc1ccc(C2CC(c3ccco3)n3ncnc3N2)cc1 (stereo unspecified)	-1%	2%	-3	11%[57.1 µM]	1	4%[57.1 µM]
CC(C)c1cc(C(=O)O)c(O)c(C(C)C)c1	x	x	-2	x	x	x
